Data taken from PubChem BioAssay (NCATS).
Inconclusive results are not listed. Active and inactive are the calls of the source. The call rests on the fitted dose curve; in most records, active means well fitted curve in the direction sought with a large enough effect; inconclusive means small, poorly fitted or top-dose-only effect, or another doubt; inactive means no such curve, though single readings can be large; an effect the other way counts as inactive or inconclusive.

Assays:
[1] = tested on: Zika virus NS2B-NS3 protease (linked construct); assay: Primary screen NINDS Rhodamine qHTS for Zika virus inhibitors (AID 1347160); further: nearly all actives have a fitted effect of over 55% in size; further: potency means the concentration at half of the fitted maximal effect
Method in brief: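 Rhodamine110-peptide cleavage (1.5 µM substrate) by 25 nM linked NS2B-NS3 enzyme at pH 8.0 (Tris, Tween 20), after 15 min RT preincubation with compounds; 15-min fluorescence change normalized to controls and Hill-fitted.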

[2] = OV-KATE Cancer Cell Toxicity qHTS against the NCATS CANVASS Library (AID 1347345); further: potency means the concentration at half of the fitted maximal effect
Method in brief: (§1)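 Following a 4 h pre-incubation of 1000 seeded cells, compounds were pinned in an 11-pnt dilution series and left for 72 h; viability then came from CellTiter-Glo.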

[3] = HPAF-II Cancer Cell Toxicity qHTS against the NCATS CANVASS Library (AID 1347346); further: nearly all actives have a fitted effect of over 55% in size; further: potency means the concentration at half of the fitted maximal effect
Method in brief: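 Cytotoxicity read-out was CellTiter-Glo luminescence after 72 h at 37 degrees C exposure of HPAF-II cells (1000/well) to compounds in an 11-point titration.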

[4] = UWB1.289 Cancer Cell Toxicity qHTS against the NCATS CANVASS Library (AID 1347347); further: nearly all actives have a fitted effect of over 60% in size; further: potency means the concentration at half of the fitted maximal effect
Method in brief: as §1

[5] = OV-SAHO Cancer Cell Toxicity qHTS against the NCATS CANVASS Library (AID 1347348); further: nearly all actives have a fitted effect of over 55% in size; further: potency means the concentration at half of the fitted maximal effect
Method in brief: as §1

[6] = U-118MG Cancer Cell Toxicity qHTS against the NCATS CANVASS Library (AID 1347351); further: potency means the concentration at half of the fitted maximal effect
Method in brief: as §1

[7] = COV-362 Cancer Cell Toxicity qHTS against the NCATS CANVASS Library (AID 1347352); further: potency means the concentration at half of the fitted maximal effect
Method in brief: (§2)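 Toxicity was measured as CellTiter-Glo luminescence after 72 h exposure to an 11-point compound series. Compound was added to 1000 cells/well 4 h after seeding.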

[8] = A2780 Cisplatin Sensitive Ovarian Cancer Cell Toxicity qHTS against the NCATS CANVASS Library (AID 1347353); further: nearly all actives have a fitted effect of over 60% in size; further: potency means the concentration at half of the fitted maximal effect
Method in brief: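 Cisplatin-sensitive A2780 ovarian cells (750/well) received compound in 11 concentrations, and were incubated 72 h at 37 °C. ATP content was measured by ATPLite luminescence; bortezomib served as control.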

[9] = UWB1.289-WTBRCA1 Cancer Cell Toxicity qHTS against the NCATS CANVASS Library (AID 1347354)
Method in brief: as §2

[10] = HPAF-II 24hr Apoptosis Induction qHTS against the NCATS CANVASS Library (AID 1347356)
Method in brief: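 Caspase-Glo 3/7 luminescence, read after 15 min room-temperature development, measures apoptosis in HPAF-II cells treated 24 h at 37 degrees C with an 11-point concentration series; 500 cells/well; doxorubicin control.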

[11] = HEK293 24hr Apoptosis Induction qHTS against the NCATS CANVASS Library (AID 1347359)
Method in brief: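 HEK293 cells (500/well, DMEM + 10% FBS) were exposed to compounds in an 11-point series for 24 hours at 37 degrees C, then caspase-3/7 activity was read by Caspase-Glo DEVD luciferase luminescence after 15 min.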

[12] = HEK293 12hr Apoptosis Induction qHTS against the NCATS CANVASS Library (AID 1347361); further: potency means the concentration at half of the fitted maximal effect
Method in brief: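 Luminescent caspase-3/7 signal, proportional to enzyme activity, was recorded from HEK293 cultures in DMEM + 10% FBS treated for 12 hours with titrated natural products (11 points). Doxorubicin (0.1nM - 4uM) served as control.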

[13] = tested on: NAD(P)H diaphorase (Clostridium kluyveri); assay: Diaphorse counterscreen qHTS: Assay Interference Panel against the NCATS CANVASS Library (AID 1347362)
Method in brief: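 Clostridium kluyveri diaphorase in PBS with 0.01% Tween-20 was preincubated 15 min at room temperature in the dark with compounds (11-point series). Resorufin fluorescence (ex 525/20, em 598/25) was read 5 min after adding resazurin/NADH.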

[14] = qHTS for ATAD5 Agonist screened against the NCATS CANVASS Library (AID 1347367);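 further: luciferase reporter driven by ATAD5 which rises upon DNA damage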
Method in brief: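 Genotoxicity was scored as increased ATAD5-luciferase luminescence in HEK293T after 16hr of exposure, with cell viability measured by fluorescence beforehand in the same well.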

[15] = MCF7 Cancer Cell Toxicity qHTS against the NCATS CANVASS Library (AID 1347369)
Method in brief: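 This 72 hr qHTS scored MCF7 viability by CellTiterGlo luminescence, with 500 cells/well; bortezomib titration ran as control.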

[16] = J3T Cancer Cell Toxicity qHTS against the NCATS CANVASS Library (AID 1347371); further: potency means the concentration at half of the fitted maximal effect
Method in brief: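 Cytotoxicity read as CellTiterGlo ATP luminescence after 72 h incubation (37C, 5% CO2) of J3T canine glioma cells (500/well) with an 11-point compound series.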

[17] = qHTS for Hypoxia signaling pathway (HIF-1) agonists against the NCATS CANVASS Library (AID 1347375)
Method in brief: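 Beta-lactamase reporter under HRE control in ME-180 cells; compounds (11-point qHTS series) added after 5 hrs plating, then 17 hrs at 37C. FRET substrate read after 2 hr; same-well CellTiter-Glo luminescence gave viability and normalization.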

[18] = qHTS for Inflammasome Signaling Inhibitors: IL-1-beta AlphaLISA screen against the NCATS CANVASS Library (AID 1347379);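 further: human THP-1 cells primed with LPS then triggered with ATP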
Method in brief: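 Secreted IL-1B from human THP-1 cells quantified by AlphaLISA 16 hr after compound addition (final up to 57.5 uM). A 1 hr compound pretreatment preceded inflammasome activation with 250 ng/mL LPS plus 1.25 mM ATP (final).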

[19] = Vero-766 cells viability qHTS against the NCATS CANVASS Library: Counterscreen for Zika virus inhibition assay (AID 1347394); further: series mostly up to about 46 µM; nearly all actives have a fitted effect of over 60% in size
Method in brief: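 Counterscreen for toxicity: Vero 766 cells exposed 72 h to an 11-point compound series, viability by CellTiter-Glo.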

[20] = qHTS for inhibitors of Wild type Zika virus screened against the NCATS CANVASS Library (AID 1347396);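 further: ATP luminescence of surviving cells so rescue from viral cell killing; series mostly up to about 46 µM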
Method in brief: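 Luminescent CellTiter Glo read-out of virus-induced cytotoxicity, 72 h post-infection, in Vero 766 cells. Compounds were tested at 11 concentrations; uninfected, vehicle-treated wells defined 100% inhibition.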

Measured: Potency

C=C1C[C@@]23C=CC(=O)[C@@](C)(CCCC(C)C(=O)O)[C@@H]2C[C@@H]1CC3 (stereo not given in full)
active: [1] 44 µM
inactive: all other assays above

O=C(O)CC1OC(=O)c2c(O)cccc21 (stereo not given)
inactive: all assays above

CO[C@@H]1[C@H](O)[C@@H](C)O[C@@H](OC[C@H]2/C=C/C=C/C(=O)C(C)C[C@H](C)C(O[C@@H]3O[C@H](C)CC4(OC(=O)O[C@@H]4C)C3O)[C@@H](C)/C=C/C(=O)OC2C)[C@@H]1OC (stereo not given in full)
active: [1] 49.3 µM
inactive: all other assays above

O=c1cc(-c2ccc(O)cc2)oc2c([C@@H]3OC(CO)[C@H](O)[C@@H](O)[C@H]3O)c(O)cc(O)c12 (stereo not given in full)
active: [1] 17.5 µM
inactive: all other assays above

COc1ccc([C@@H]2c3cc(OC)c(OC)cc3C(=O)C(C)C2C)cc1OC (stereo not given in full)
not listed: [8]
inactive: all other assays above

C[C@H]1C[C@@H]([C@@H]2CC[C@]34O[C@H](CC[C@@]35C[C@H](C)C(=O)O5)CN24)OC1=O
inactive: all assays above

C=C1C[C@@]23C=CC(=O)[C@@](C)(CCC(=O)Nc4c(O)ccc(C(=O)O)c4O)C2C[C@@H]1CC3O (stereo not given in full)
active: [1] 49.3 µM
inactive: all other assays above

C[C@@]12CCC[C@@](C)(C(=O)O)[C@H]1CC[C@]13C[C@H]4C[C@H](O[C@@]4(C)C1)[C@H]32
active: [1] 3.92 µM | [4] 7.47 µM
not listed: [9]
inactive: all other assays above

CC1(C)C=Cc2c(ccc3c2OC[C@@H](c2ccc(O)cc2O)C3)O1
active: [1] 44 µM
not listed: [8]
inactive: all other assays above

CC[C@@H]1C[C@@]2(CC)OC(=O)[C@@]3(CC)OC(=O)[C@@H]1[C@@H]23
inactive: all assays above

C=C1C(=O)O[C@H]2[C@H]1CC/C(CO)=C\CC[C@@]1(C)O[C@@H]21
inactive: [1] | [10] | [11] | [13] | [14] | [17] | [19] | [20]
active: [2] 18.8 µM | [3] 16.8 µM | [4] 7.47 µM | [5] 23.6 µM | [6] 18.8 µM | [7] 13.3 µM | [8] 2.96 µM | [12] 23.5 µM | [16] 18.7 µM | [18] 6.11 µM
